Compound activity deposited in PubChem BioAssay by several laboratories.
TWEAK Fn14 block: inhibitors of TWEAK-Fn14 signaling, primary screen, luciferase reporter cells, uHTS; TWEAK-stimulated Fn14 reporter cells, luciferase luminescence, 8 h; inhibition, % at 10 µM; 360,000 tested, 2% active; AID 1159606, 2016; in the data active = inhibition above about 50%
Shn3 3UTR inh: reduction of Shn3 3'UTR firefly luciferase signal, primary screen, Schnurri-3 inhibitor project, cell-based, Clone20 osteoblasts, set 2. Clone20 osteoblast Shn3 3'UTR firefly luciferase, 24 h. inhibition, % at 12.5 µM. 360,000 tested, 0.52% active. AID 588674, 2011;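 active = mean inhibition of at least 75% with every replicate also reaching 75%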
LMP1 NFkB inh: EBV LMP1-driven NF-kappaB luciferase reporter inhibitors, primary screen, cell-based, luminescence, single point. AID 504558, 2011. 350,000 tested, 0.69% active. inhibition, % at 12.5 µM. LMP1-induced NF-kappaB luciferase reporter cells; in the data active = inhibition above about 41%
Peg3 promoter: Peg3 promoter-driven luciferase inhibitors, primary screen, cell-based, HeLa, luciferase luminescence. HeLa PEG-Prom luciferase reporter, overnight. inhibition, % at 20 µM. 360,000 tested, 1.7% active. AID 588405, 2011;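 active = inhibition of at least 50% at 20 µM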
MITF TRPM1 inh: inhibitors of MITF-dependent TRPM1 promoter reporter, primary screen, cell-based, SK-MEL-5, single point, luciferase; 330,000 tested, 0.83% active; SK-MEL-5 TRPM1 promoter luciferase, 24 h; inhibition, % at 12.5 µM;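 active = mean inhibition across replicates of 60% or more, whatever share of single replicates reaches that level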
TROY signal inh: inhibitors of TROY-driven NF-kB signaling, primary screen, Q293 LMP1-TROYcd cells, NF-kB luciferase, uHTS; Q293 LMP1-TROYcd NF-kB luciferase reporter, 4 h; inhibition, % at 10 µM; 360,000 tested, 0.98% active; AID 1347056, 2019;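 active = compounds whose plate-normalised and pattern-corrected inhibition of the luciferase reporter signal at the single screening dose is 50% or more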
Of the large screens only hits and unclear results are named; the others gave an inactive call. Shown are actives, neighbours in structure and some others; about 4.1% of the full set was active somewhere.

N#C/C(=C(/O)c1ccc([N+](=O)[O-])o1)c1nc2ccccc2[nH]1	Peg3 promoter 76.7, MITF TRPM1 inh 87.5, TROY signal inh 50.0
COc1ccc(N=C2S/C(=C\c3ccc(N4CCOCC4)o3)C(=O)N2CCc2c[nH]c3ccccc23)cc1	TWEAK Fn14 block 96.5, Shn3 3UTR inh 95.0, Peg3 promoter 100.6
CCOC(=O)C1CCN(c2ncnc3c2cnn3-c2ccc(OC)cc2)CC1	none
Cc1nc(SCC(=O)O)c2oc3ccccc3c2n1	none
O=C(CSc1nc(=O)n(CCCN2CCOCC2)c2c1CCC2)Nc1ccc([N+](=O)[O-])cc1	none
COc1ccc(S(=O)(=O)N2CCCCCC2)cc1C(=O)N1CCN(c2ccccc2O)CC1	none
COc1ccc(Nc2nc(-c3c(C)nc4ncccn34)cs2)cc1	none
O=C(NC1CCCC1)C1CCC(CNS(=O)(=O)c2cccs2)CC1 (stereo not drawn)	none
Cc1cccc(CNC(=O)C2CCC(=O)N(Cc3ccccc3F)C2)n1 (stereo not drawn)	none
O=C1CC(c2cccs2)Cc2nc(NC(=O)C3CC3)ncc21 (stereo not drawn)	LMP1 NFkB inh 45 (no result: Shn3 3UTR inh)
N/C(=N\OC(=O)c1cc(Br)ccc1Cl)c1ccccn1	none
C#Cc1cccc(Nc2nc(NC(C)C)nc3ccsc23)c1	TWEAK Fn14 block 52.8 (no result: LMP1 NFkB inh, MITF TRPM1 inh)
O=S(=O)(c1ccc(F)cc1)c1snnc1-c1ccccc1	TWEAK Fn14 block 64, Peg3 promoter 75, MITF TRPM1 inh 66
O=C(COc1ccc(F)cc1F)N1CCCCCCC1	none
COc1ccc(NC(=O)CCC(=O)c2cccs2)c(OC)c1	TWEAK Fn14 block 57
CC(C)COc1ccc(C(=O)N(Cc2ccco2)C2CCS(=O)(=O)C2)cc1 (stereo not drawn)	TWEAK Fn14 block 73 (no result: TROY signal inh)
COc1ccc(/C=C/C(=O)c2cc(F)ccc2OC(=O)c2ccccc2)cc1OC	MITF TRPM1 inh inconclusive
Cc1ccc(P(=O)(CSC(=N)N)c2ccc(C)cc2)cc1	none
CC(C)(C)c1nc2c(s1)CCc1onc(-c3ccc(Br)cc3)c1-2	LMP1 NFkB inh 43
Cc1cc(C(=O)Cn2nnc3ccccc3c2=O)c(C)n1-c1ccccc1F	TWEAK Fn14 block 73, TROY signal inh 82
Cc1cccn2c(=O)c(C=O)c(N3CCSCC3)nc12	none
Cc1nn(-c2ccccc2)nc1C(=O)Oc1cc(C(F)(F)F)nn1-c1ccccc1	none
O=C(Nc1ccc(N2CCOCC2)cc1)c1cn2ccccc2n1	TWEAK Fn14 block 68, LMP1 NFkB inh 55
O=[N+]([O-])c1ccc(Cl)c(S(=O)(=O)NCC2CCCO2)c1 (stereo not drawn)	LMP1 NFkB inh 48
Cc1cc(NC(=O)Cc2cc(F)cc(F)c2)no1	none
Cc1cccc(NC(=O)CN(C)S(=O)(=O)c2ccc3c(c2)n(C)c(=O)c(=O)n3C)c1C	none
Cc1cc(C)n(-c2cccc(C(=O)O)c2)n1	TWEAK Fn14 block 79.5
O=S(=O)(CC(CN1CCCC1)N1CCCC1)c1ccc2ccccc2c1 (stereo not drawn)	Peg3 promoter 80, MITF TRPM1 inh 76
O=C(C1CCCN(Cc2ccccc2Cl)C1)N1CCCCC1 (stereo not drawn)	none
CCOC(=O)C1=CC[C@@H](c2ccccc2C(F)(F)F)N(S(=O)(=O)c2ccc(C)cc2)[C@H]1c1ccc(C#N)cc1	none (no result: LMP1 NFkB inh, MITF TRPM1 inh)
Cc1[nH]n2c(=O)cc(-c3ccc([N+](=O)[O-])cc3)nc2c1-c1ccccc1	Peg3 promoter 57.8
O=C(Nc1cccc(-c2cnc3ccccc3n2)c1)c1cccc(NC(=O)c2ccco2)c1	TWEAK Fn14 block 55
Cc1cc(C(=O)COC(=O)c2ccc[nH]c2=O)c(C)n1-c1ccccc1F	TWEAK Fn14 block 59
CC[C@]12c3[nH]c4ccc(Cl)cc4c3CCN1C(=O)[C@@H](CC(=O)NCC13CC4CC(CC(C4)C1)C3)C[C@@H]2C(=O)N1CCN(C(=O)c2ccco2)CC1	Peg3 promoter 67.3
O=C(c1ccc(S(=O)(=O)c2ccc(F)cc2)c([N+](=O)[O-])c1)N1CCCCCC1	TWEAK Fn14 block 77, Shn3 3UTR inh 92
CC(C)CCn1cnc2c(oc3nc4c(cc32)CCCC4)c1=O	TWEAK Fn14 block 76, TROY signal inh 55
COc1ccc(-c2noc3c2-c2nc(-c4ccc(Br)cc4)sc2CC3)cc1	none
Cc1ccc(C(=O)C(C)OC(=O)Cn2cnc3c2c(=O)n(C)c(=O)n3C)cc1 (stereo not drawn)	none
Cc1ccc(N/C=C/C(=O)c2ccco2)c(O)c1	TWEAK Fn14 block 95
CCCCNC1=CC(=O)C(=O)c2ccccc21	MITF TRPM1 inh 93.7
O=C(CSc1ncnc2scc(-c3ccc(Cl)cc3)c12)NCc1ccc2c(c1)OCO2	TWEAK Fn14 block 85.9
C=CCN(c1ccccc1)S(=O)(=O)c1cccc(C(=O)NCc2ccco2)c1	none
CCn1cc(C(=O)NCCCN2CCC(C)CC2)c(=O)c2cc(S(=O)(=O)N(C)C3CCCCC3)ccc21	none
Cc1ccc(S(=O)(=O)N2CC3(O)CN(C(=O)OC(C)C)N(C(=O)OC(C)C)CC3(OC(=O)NCc3ccccc3F)C2)cc1 (stereo not drawn)	none (no result: MITF TRPM1 inh)
CCCC(=O)N(Cc1cc(=O)[nH]c2ccccc12)c1cccc(C)c1	none
CCN(CC)CCCNc1nc2cc(OC)c(OC)cc2c2nc(-c3cccnc3)nn12	none
N#Cc1ccsc1NC(=O)CSc1ncnc2ccccc12	TROY signal inh 56
O=[N+]([O-])c1ccccc1CCc1cnc(Cl)s1	TWEAK Fn14 block 58, TROY signal inh 52
O=C(CN1C2CCCC1CC(NC(=O)c1ccco1)C2)Nc1ccccc1C(F)(F)F (stereo not drawn)	none
CCOC(=O)c1c(C)[nH]c(C)c1S(=O)(=O)N(C)CC(=O)NCc1ccc(F)cc1	none
O=C(CCCn1c(=S)[nH]c2ccsc2c1=O)Nc1ccc2c(c1)OCCO2	TWEAK Fn14 block 89, TROY signal inh 82
CC(=O)c1ccc(NC(=O)C(C)Sc2nnc3ccccn23)cc1 (stereo not drawn)	none
Cc1ccc(S(=O)(=O)CC(CN2CCOCC2)N2CCOCC2)cc1 (stereo not drawn)	none
O=C1NC(=O)/C(=C/c2ccccc2OCc2ccccc2)S1	TROY signal inh 55
Cc1cc(C(=O)CCl)c(C)n1Cc1ccco1	Peg3 promoter 62
Cc1c(O)ccc2c(-c3ccccc3)cc(=O)oc12	none
CCCN1CCC(N2CCCC(C(=O)O)C2)CC1 (stereo not drawn)	TWEAK Fn14 block 61
CCc1ccccc1NC(=O)COc1ccc(N2CC(C(N)=O)CC2=O)cc1 (stereo not drawn)	none
